Source: PubChem BioAssay (National Center for Advancing Translational Sciences (NCATS))
12-LOX inh – ALOX12 (human) lipoxygenase inhibition. Potency, µM (top dose mostly 108 µM), for the others: at the top dose activity change, negative = inhibition, usual class: inhibitors. hit rate 1.1% among 580,000. purified 12hLO, xylenol orange hydroperoxide absorbance. P18054
Target sequence (P18054 whole entry, looked up): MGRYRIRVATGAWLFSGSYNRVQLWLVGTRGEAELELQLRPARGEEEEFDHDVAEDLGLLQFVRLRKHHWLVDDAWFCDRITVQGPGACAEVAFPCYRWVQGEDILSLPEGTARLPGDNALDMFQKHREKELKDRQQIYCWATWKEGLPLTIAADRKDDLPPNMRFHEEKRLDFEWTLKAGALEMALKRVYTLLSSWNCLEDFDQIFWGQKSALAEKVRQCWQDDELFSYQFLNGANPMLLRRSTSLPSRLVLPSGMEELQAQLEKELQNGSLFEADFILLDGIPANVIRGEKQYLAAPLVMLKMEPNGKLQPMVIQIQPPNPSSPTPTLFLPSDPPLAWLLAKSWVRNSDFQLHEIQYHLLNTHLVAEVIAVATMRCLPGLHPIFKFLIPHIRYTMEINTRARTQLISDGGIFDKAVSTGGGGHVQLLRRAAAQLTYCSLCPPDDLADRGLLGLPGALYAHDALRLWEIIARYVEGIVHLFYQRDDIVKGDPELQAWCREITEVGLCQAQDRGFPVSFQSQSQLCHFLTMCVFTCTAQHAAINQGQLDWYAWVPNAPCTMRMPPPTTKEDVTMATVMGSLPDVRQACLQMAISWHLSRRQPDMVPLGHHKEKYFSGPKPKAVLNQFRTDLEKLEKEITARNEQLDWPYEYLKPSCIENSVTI
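Purified human 12hLO at 150 nM in 25 mM Hepes, 0.01% Triton X-100, pH 7.0, preincubated 15 min at room temperature with compound. Reaction started with 40 uM arachidonic acid, 30 min at room temperature. Hydroperoxide measured by Fe-xylenol orange, 573/405 nm absorbance ratio.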
DT40 TDP1 no CPT – qHTS for Inhibitors of human tyrosyl-DNA phosphodiesterase 1 (TDP1): qHTS in cells in absence of CPT | DT40 Tdp1-/- hTDP1 cells, no CPT, ATP luminescence, 48 h | Potency, µM (titrated, usually from 46.2 µM), for inactives: at the top dose activity change, negative = growth inhibition, usual class: inhibitors | hit rate 15% among 420,000; further: nearly all actives have a fitted effect of over 55% in size
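DT40 Tdp1-/-;hTDP1 cells, no CPT (DMSO vehicle only), 400 cells/well; compounds pin-transferred; ≥48 hr, 37 °C; CellTiter-Glo 30 min RT dark, luminescence read.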
RORg inh – blocks mouse ROR gamma transcriptional activity | Drosophila S2 Gal4-RORgamma UAS-luciferase reporter, 20 h | Potency, µM (top dose mostly 53.6 µM), for the others: at the highest dose activity change, negative = inhibition, hits mostly inhibitors | hit rate 5.4% among 310,000 | P51450; further: nearly all actives have a fitted effect of over 60% in size
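Stable Schneider cell line, Gal4 DNA-binding domain fused to ROR gamma, UAS-luciferase. Cmpd 1 hr RT → CuSO4 700 uM final → 20 hr RT → luciferase reagent 10 min → luminescence.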
TDP1 cell CPT – DT40-hTDP1 cell growth loss with CPT; Potency, µM (titrated, usually from 46.2 µM), without a hit: at the highest dose activity change, negative = growth inhibition, actives largely listed as inhibitors; hit rate 12% among 420,000; chicken DT40 Tdp1-/-;hTDP1 cells + 20 nM CPT, ATP luminescence, 48 h; further: nearly all actives have a fitted effect of over 55% in size
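Chicken DT40 Tdp1-/- cells complemented with human TDP1, 400 cells/well, exposed to compounds plus 20 nM camptothecin for at least 48 h at 37 C; viability read as ATP content by CellTiter-Glo luminescence.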
ELG1 repair inh – blocks ELG1-dependent DNA repair in HEK293T cells; HEK293T ELG1-luciferase reporter, luminescence, 16 h; DNA damage induced by 5-fluorouridine; Potency, µM (highest dose often 46.1 µM), for the others: top-dose activity change, negative = inhibition, hits mostly inhibitors; hit rate 2.3% among 330,000; further: nearly all actives have a fitted effect of over 55% in size
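DMSO vehicle served as the neutral condition. Each well held 2,000 cells given 5-fluorouridine plus compound; after 16 hr at 37 °C/5% CO2, ONE-Glo was added and luciferase measured 30 min later.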
VP16 counter – inhibits Gal4-VP16 luciferase reporter, ROR gamma counter-screen | Drosophila S2 Gal4-VP16 UAS-luciferase, luminescence, 20 h | Potency, µM (top dose mostly 53.6 µM), for the others: top-dose activity, negative = inhibition, hits mostly inhibitors | hit rate 3.5% among 310,000;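 further: Gal4-VP16 expression switched on by copper sulfate through the metallothionein promoter; nearly all actives have a fitted effect of over 50% in size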
ELG1 FLuc counter – luciferase inhibition in cell-free luciferin readout for ELG1 hits; shares compounds with ELG1 repair inh; cell-free firefly luciferase luminescence counter-screen, ViewLux; Potency, µM (series often up to 46.1 µM), for inactives: at the highest dose activity change, negative = inhibition, actives largely listed as inhibitors; hit rate 3% among 350
ELG1 Luc conf – inhibits ELG1-dependent DNA repair in HEK293T cells, confirmed; shares compounds with ELG1 repair inh; HEK293T ELG1-luciferase levels, luminescence; cells co-treated with 5-fluorouridine; Potency, µM (series often up to 46.1 µM), inactives show at the top dose activity change, negative = inhibition, hits mostly inhibitors; hit rate 68% among 670; further: nearly all actives have a fitted effect of over 55% in size
ELG1-Luc MMS – confirmation of human ELG1 repair inhibitors, MMS stimulated; hit rate 53% among 670; shares compounds with ELG1 repair inh; HEK293T luciferase-tagged ELG1 level, MMS stimulated; AID 624249; Potency, µM (doses to about 46.1 µM), inactives show at the top dose activity change, negative = inhibition, actives largely listed as inhibitors; further: nearly all actives have a fitted effect of over 60% in size
ELG1 5-FU – confirmation of ELG1 repair inhibitors: viability with 5FU | shares compounds with ELG1 repair inh | cell viability with 5-FU, ELG1-dependent repair | Potency, µM (doses to about 46.1 µM), inactives show at the highest dose activity change, negative = viability loss, most hits filed as cytotoxic | 670 tested, under 10 active | AID 624250;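 further: ELG1-luc HEK293T cells cotreated with 5-fluorouridine at 10 µM final; viability measured 16 h after compound addition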
ELG1 MMS viab – confirmation of ELG1 repair inhibitors: viability with MMS; hit rate 33% among 670; shares compounds with ELG1 repair inh; Cell viability with MMS, ELG1-dependent DNA repair; Potency, µM (titrated, usually from 46.1 µM), for inactives: at the top dose activity change, negative = viability loss, usual class: cytotoxic;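 further: ELG1-luc HEK293T cells co-treated with 10 µM MMS; viability read 16 h after compound addition; nearly all actives have a fitted effect of over 60% in size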
ELG1 unstim viab – counter-screen for ELG1 repair inhibitors: unstimulated cell viability; hit rate 8% among 900; cell viability counter-screen, unstimulated, luminescence; shares compounds with ELG1 repair inh; Potency, µM (highest dose often 45.9 µM), for the others: at the highest dose activity change, negative = loss of viability, actives largely listed as cytotoxic;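 further: compound exposure lasted 16 hours before reading; nearly all actives have a fitted effect of over 55% in size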
FLuc enzyme – counter-screen for ELG1 repair inhibitors: firefly luciferase inhibition; shares compounds with ELG1 repair inh; purified firefly luciferase, luminescence counter-screen; Potency, µM (top dose mostly 57.5 µM), for the others: top-dose activity, negative = inhibition, most hits filed as inhibitors; hit rate 10% among 350
* marks the source's active call; other numbers are inactive results; ? = inconclusive; . = not tested or not shown; [ ] = dose if it differs, or a comment. Compounds with a hit are over-represented: about 15% of the library has one in this group of screens. The call rests on the fitted dose curve; in most records, active means well fitted curve in the direction sought with a large enough effect; inconclusive means small, poorly fitted or top-dose-only effect, or another doubt; inactive means no such curve, though single readings can be large; an effect the other way counts as inactive or inconclusive. On the % scale 0 is the no-effect control and ±100 the full control effect; potency means the concentration at half of the fitted maximal effect.

SMILES	12-LOX inh	DT40 TDP1 no CPT	RORg inh	TDP1 cell CPT	ELG1 repair inh	VP16 counter	ELG1 Luc conf	ELG1-Luc MMS	ELG1 5-FU	ELG1 MMS viab	ELG1 unstim viab	others
COc1ccccc1/C=C/c1nc2ccccc2o1	.	-17%	.	-15%	.	.	.	.	.	.	0%
CCCNC(=O)C(=O)Nc1ccc2c(c1)N(S(=O)(=O)c1cccs1)CCC2	-3%	23µM*	.	15µM*	3.3µM*	.	16µM*	5.6µM*	?	?	-10%
CC(C)(C)C(=O)Nc1cccc(-c2nnc(-c3cccc(NC(=O)C(C)(C)C)c3)o2)c1	40%	?	?	?	4.6µM*	?	7.9µM*	?	15%	-1%	?
O=C(NC1CCCC1)C1=Cc2cc(Br)ccc2OC=C1	27%	.	.	.	.	.	.	.	.	.	.
Cc1ccc(CCNc2ncnc3onc(-c4ccc(F)cc4)c23)cc1	0%	2%	.	-1%	.	.	.	.	.	.	.
CCCCOc1ccc(C(=O)Nc2ccc3oc(=O)ccc3c2)cc1	3%	.	.	.	.	.	.	.	.	.	.
CCOC(=O)C(NC(=O)c1cc(OC)cc(OC)c1)C(=O)OCC	-24%	.	.	.	.	.	.	.	.	.	.
COc1ccc(/C=N/n2c(N)c(S(=O)(=O)c3cccs3)c3nc4ccccc4nc32)cc1OC	-12%	-20%	0%	?	2.6µM*	3%	3.1µM*	16%	?	-1%	-5%
COc1ccc(C(C(=O)O)N2CCN(c3ccc(F)cc3)CC2)c(OC)n1 (stereo not drawn)	20%	.	.	.	.	.	.	.	.	.	.
Cn1cccc1C(=O)OCC(=O)c1c[nH]c2ccccc12	-3%	2%	.	0%	?	.	.	.	.	.	-13%
COc1ccccc1CC(=O)Nc1ccc(S(=O)(=O)N2CCCCC2)cc1	-20%	?	-1%	-19%	?	1%	.	.	.	.	.
Cc1cc(NC(=O)c2cnn3c(C(F)F)cc(C4CC4)nc23)no1	-1%	12µM*	-37%	?	-10%	-9%	?	-3%	-1%	-6%	-12%	ELG1 FLuc counter=1%;FLuc enzyme=-5%
COC(=O)c1[nH]c2ccc(C)cc2c1NC(=O)C(C)N1CCN(C2CCCCC2)CC1 (stereo not drawn)	?	?	-21%	-9%	-15%	-3%	1.1µM*	?	8%	8%	?	ELG1 FLuc counter=-6%;FLuc enzyme=5%
C/C=C(\C)C(=O)N[C@@H](C)CN1C2=NC[C@H](C(C)C)N2C[C@H]1Cc1ccc(OC)cc1	-4%	-13%	10%	-6%	21%	-3%	.	.	.	.	.
COc1ccccc1NC(=O)CSc1nnc(-c2ccccc2)o1	231%	-10%	12%	4%	?	-3%	.	.	.	.	?
NC(=O)CNC(=O)C1=C[C@@H](NC(=O)c2ccc(F)c(Cl)c2)[C@@H](O)[C@H](O)C1	7%[176 µM]	.	.	.	.	.	.	.	.	.	.
Cc1ccccc1C1CC(=O)c2ccccc2C1C (stereo not drawn)	-2%	?	.	?	.	.	.	.	.	.	.
CCOC(=O)c1[nH]c2cc(OC)c(OC)cc2c1NC(=O)CN1CCN(c2ccc(OC)cc2)C(C)C1 (stereo not drawn)	.	.	?	.	1.3µM*	-30%	3.2µM*	36µM*	?	?	41µM*	ELG1 FLuc counter=?;FLuc enzyme=-4%[115 µM]
C=CCN1C(=O)COc2ccc(NC(=O)c3cc(=O)c4cccc(C)c4o3)cc21	-29%	.	.	.	.	.	.	.	.	.	.
COCCNc1nc(NCCCN2CCCC2=O)c2sccc2n1	-7%	-6%	.	-3%	.	.	.	.	.	.	.
COCCc1noc(-c2ccccc2OC2CN(C(=O)c3cnc(C)cn3)C2)n1	20%	.	.	.	.	.	.	.	.	.	.
Cc1cc(S(=O)(=O)Nc2nc(CN3CCOCC3)nc3sc4c(c23)CCCC4)ccc1F	0%	?	-2%	-1%	1%	1%	0%	15%	-7%	-4%	-11%	ELG1 FLuc counter=77%;FLuc enzyme=-1%
COC(=O)c1ccccc1NC(=O)Nc1ccc2c(c1)OCO2	9%	6%	34%	0%	?	4%	.	.	.	.	.
Cc1ccccc1OCC(=O)Nc1ccc(C)c(S(=O)(=O)N2CCCCCC2)c1	?	?	.	?	1.3µM*	.	28µM*	6.3µM*	?	8.9µM*	-19%
CCOC(=O)c1c(C)[nH]c(C(=O)Nc2cc(OCC)c(N3CCOCC3)cc2OCC)c1C	1%	?	.	?	4.6µM*	.	5.6µM*	19%	?	0%	-16%
COC(=O)c1[nH]c2ccc(C)cc2c1NC(=O)CN1CCN(c2ccccc2)CC1	-7%	23µM*	?	16µM*	18µM*	11µM*	13µM*	18µM*	?	?	25µM*	ELG1 FLuc counter=?;FLuc enzyme=1%
O=S(=O)(c1ccccc1)N1CCCc2ccccc21	.	.	1%	.	3%	5%	.	.	.	.	.
